Our source for the growth (% of control) and O2 uptake (% of control) values is PubChem BioAssay AID1259412 (Laboratorio de Genomica e Expressao (LGE), UNICAMP, 2018).

The nature of experiment [1]: alternative oxidase inhibition and growth effect – profiling panel (AID 1259412).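 For growth (% of control): growth monitored over 72 h.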 The following applies: AOX-dependent respiration, at 500 µM; for growth (% of control): O2 uptake, measured here: growth; for O2 uptake (% of control): measured here: O2 uptake, control condition (no AOX).
For experiment [2], the system named is alternative oxidase (AOX). The description is as above. The conditions noted are these: AOX-dependent respiration, at 500 µM, stronger effect = lower value.
[3] abbreviates: AOX-dependent treatment condition, stronger effect = lower value.

Calls of active or inactive are those of the source. The rule behind the calls is not given here.

`COc1cccc(C(=O)Nc2cccc(I)c2)c1`: the figures for the growth (% of control) in experiment [1] (setting [3]) and in experiment [1] (control condition) were 78.2% and 80%, respectively. For the same compound, the O2 uptake (% of control) is 92.5% in experiment [1] (stronger effect = lower value) and 23% (active) in experiment [2].
Take `O=C(Nc1cccc([N+](=O)[O-])c1)c1ccccc1`: the values for the growth (% of control) in experiment [1] (setting [3]) and in experiment [1] (control condition) were 61.1% and 103%, respectively. Also, the O2 uptake (% of control) was 95.6% in experiment [1] (stronger effect = lower value) and 36% (active) in experiment [2].
Regarding `O=C(Nc1cccc([N+](=O)[O-])c1)c1cccc(I)c1`, the growth (% of control) was 68.4% in experiment [1] (setting [3]) and 95.6% in experiment [1] (control condition). For the same compound, the O2 uptake (% of control) is 93.5% in experiment [1] (stronger effect = lower value) and 21% (active) in experiment [2].
With `COc1cccc(C(=O)Nc2cccc(S(=O)(=O)c3cccc(N)c3)c2)c1`, the growth (% of control) is 132% in experiment [1] (setting [3]) and 112% in experiment [1] (control condition). For the same compound, the O2 uptake (% of control) in experiment [1] (stronger effect = lower value) was 105%; in experiment [2], 98.1% (inactive).
As to `COc1cccc(C(=O)Nc2cccc(Cl)c2)c1`, the growth (% of control) in experiment [1] (setting [3]) stood at 0%; in experiment [1] (control condition), 33%. Also, the results for the O2 uptake (% of control) in experiment [1] (stronger effect = lower value) and in experiment [2] were 76.3% and 33.2% (active), respectively.
As for `N#Cc1cccc(C(=O)Nc2cccc(NC(=O)c3cccc(C#N)c3)c2)c1`, the growth (% of control) in experiment [1] (setting [3]) turned out to be 91.4%; in experiment [1] (control condition) it was 132%. Also, the O2 uptake (% of control) in experiment [1] (stronger effect = lower value) turned out to be 107%; in experiment [2], 95.1%.
Take `COc1cccc(C(=O)Nc2cccc(F)c2)c1`: the growth (% of control) turned out to be 7.84% in experiment [1] (setting [3]) and 32.6% in experiment [1] (control condition). Also, the O2 uptake (% of control) was 79.2% in experiment [1] (stronger effect = lower value) and 44.5% (active) in experiment [2].
As to `Cc1cccc(C(=O)Nc2cccc(Br)c2)c1`, the growth (% of control) in experiment [1] (setting [3]) worked out at 26.6%; in experiment [1] (control condition) it was 101%. Moreover, the O2 uptake (% of control) is 90.2% in experiment [1] (stronger effect = lower value) and 18.6% (active) in experiment [2].
Regarding `O=C(Nc1cccc(C(F)(F)F)c1)c1ccccc1`, the growth (% of control) is 38.9% in experiment [1] (setting [3]) and 71.4% in experiment [1] (control condition). Further, the O2 uptake (% of control) was 84% in experiment [1] (stronger effect = lower value) and 16.8% (active) in experiment [2].
With `N#Cc1cccc(C(=O)NCc2ccc3c(c2)OCO3)c1`, the growth (% of control) in experiment [1] (setting [3]) stood at 79.6%; in experiment [1] (control condition) it was 79.7%. In addition, the results for the O2 uptake (% of control) in experiment [1] (stronger effect = lower value) and in experiment [2] were 103% and 66.1% (active), respectively.
On to `O=C(Nc1cccc(C(F)(F)F)c1)c1cccc(I)c1`, for which the growth (% of control) was found to be 49.4% in experiment [1] (setting [3]) and 83.8% in experiment [1] (control condition). Further, the O2 uptake (% of control) in experiment [1] (stronger effect = lower value) is 82.2%; in experiment [2], 17.5% (active).
In the case of `O=C(Nc1cccc([N+](=O)[O-])c1)c1cccc(F)c1`, the values for the growth (% of control) in experiment [1] (setting [3]) and in experiment [1] (control condition) were 91.1% and 120%, respectively. Further, the results for the O2 uptake (% of control) in experiment [1] (stronger effect = lower value) and in experiment [2] were 92.7% and 44.8% (active), respectively.
Turning to `O=C(Nc1ccc(N2CCOCC2)cc1)c1cccc(I)c1`, the growth (% of control) was found to be 95.3% in experiment [1] (setting [3]) and 99.3% in experiment [1] (control condition). The O2 uptake (% of control) in experiment [1] (stronger effect = lower value) is 94.4%; in experiment [2], 74.5% (inactive).
The corresponding values for `O=C(Nc1ccc(N2CCOCC2)cc1)c1ccccc1` are 85.7%, 87.8%, 93.3% and 93.8% (inactive).
In the same order, the values of `O=C(Nc1ccc(N2CCOCC2)cc1)c1cccc(F)c1` are 94.7%, 90.8%, 104% and 86.3% (inactive).
Turning to `COc1cccc(C(=O)Nc2ccccc2C(N)=O)c1`, the growth (% of control) in experiment [1] (setting [3]) was found to be 80.1%; in experiment [1] (control condition) it was 82.1%. Moreover, the O2 uptake (% of control) in experiment [1] (stronger effect = lower value) was 93.7%; in experiment [2] it was 76.2% (inactive).
As for `N#Cc1cccc(C(=O)Nc2ccccc2)c1`, the growth (% of control) was found to be 58.9% in experiment [1] (setting [3]) and 89.5% in experiment [1] (control condition). The results for the O2 uptake (% of control) in experiment [1] (stronger effect = lower value) and in experiment [2] were 105% and 69.6% (active), respectively.
In the same order, the values of `O=C(Nc1cccc(Cl)c1)c1cccc(Cl)c1` are 48.1%, 80.2%, 89.8% and 9.19% (active).
With `O=C(Nc1cccc(OCc2ccccc2)c1)c1cccc(Br)c1`, the growth (% of control) is 90.8% in experiment [1] (setting [3]) and 93.9% in experiment [1] (control condition). Moreover, the O2 uptake (% of control) in experiment [1] (stronger effect = lower value) is 107%; in experiment [2], 88.7% (active).
With `O=C(Nc1cccc(F)c1)c1cccc(I)c1`, the results for the growth (% of control) in experiment [1] (setting [3]) and in experiment [1] (control condition) were 64.5% and 86.5%, respectively. The O2 uptake (% of control) in experiment [1] (stronger effect = lower value) is 76%; in experiment [2] it was 23.7% (active).
`O=C(Nc1cccc(Br)c1)c1ccccc1`: the values for the growth (% of control) in experiment [1] (setting [3]) and in experiment [1] (control condition) were 51.9% and 71.6%, respectively. Moreover, the O2 uptake (% of control) in experiment [1] (stronger effect = lower value) was 88.5%; in experiment [2], 15.7% (active).
In the case of `Cc1cccc(C(=O)Nc2cccc(F)c2)c1`, the growth (% of control) in experiment [1] (setting [3]) was 0.51%; in experiment [1] (control condition), 43.4%. The O2 uptake (% of control) in experiment [1] (stronger effect = lower value) was 87.8%; in experiment [2], 30.7% (active).
Turning to `O=C(Nc1cccc(OCc2ccccc2)c1)c1ccccc1`, the values for the growth (% of control) in experiment [1] (setting [3]) and in experiment [1] (control condition) were 99.7% and 117%, respectively. For the same compound, the figures for the O2 uptake (% of control) in experiment [1] (stronger effect = lower value) and in experiment [2] were 90.5% and 38.2% (active), respectively.
The corresponding values for `O=C(NCc1ccc2c(c1)OCO2)c1cccc(I)c1` are 99.2%, 97.5%, 99.1% and 26.3% (active).
`O=C(Nc1cccc(NC(=O)c2cccc(Br)c2)c1)c1cccc(Br)c1`: the growth (% of control) in experiment [1] (setting [3]) turned out to be 77.6%; in experiment [1] (control condition) it was 95.3%. Besides, the O2 uptake (% of control) was 105% in experiment [1] (stronger effect = lower value) and 66.5% (active) in experiment [2].
In the case of `O=C(Nc1cccc(Br)c1)c1cccc(I)c1`, the growth (% of control) in experiment [1] (setting [3]) came out at 103%; in experiment [1] (control condition) it was 98.1%. Moreover, the O2 uptake (% of control) in experiment [1] (stronger effect = lower value) was 89.6%; in experiment [2], 20.2% (active).
On to `COc1cc(NC(=O)c2cccc(C)c2)cc(OC)c1OC`, for which the growth (% of control) amounted to 85.5% in experiment [1] (setting [3]) and 96.2% in experiment [1] (control condition). Moreover, the O2 uptake (% of control) in experiment [1] (stronger effect = lower value) was 83.6%; in experiment [2] it was 66.4% (active).
Regarding `O=C(Nc1cccc(Br)c1)c1cccc(Cl)c1`, the values for the growth (% of control) in experiment [1] (setting [3]) and in experiment [1] (control condition) were 65.4% and 91.3%, respectively. The O2 uptake (% of control) in experiment [1] (stronger effect = lower value) was 95.9%; in experiment [2] it was 12% (active).
Take `O=C(Nc1ccccc1)c1cccc(Br)c1`: the growth (% of control) in experiment [1] (setting [3]) came to 75%; in experiment [1] (control condition), 91.1%. In addition, the O2 uptake (% of control) in experiment [1] (stronger effect = lower value) is 89.6%; in experiment [2], 19.3% (active).
`O=C(Nc1cccc(Cl)c1)c1cccc(Br)c1`: the values for the growth (% of control) in experiment [1] (setting [3]) and in experiment [1] (control condition) were 71.8% and 101%, respectively. For the same compound, the O2 uptake (% of control) was 85% in experiment [1] (stronger effect = lower value) and 15% (active) in experiment [2].
`N#Cc1cccc(C(=O)Nc2ccccc2C(N)=O)c1`: the results for the growth (% of control) in experiment [1] (setting [3]) and in experiment [1] (control condition) were 99.3% and 85.5%, respectively. The O2 uptake (% of control) is 107% in experiment [1] (stronger effect = lower value) and 95.7% (inactive) in experiment [2].
The corresponding values for `COc1cccc(C(=O)Nc2ccc(N3CCOCC3)cc2)c1` are 86.1%, 86.6%, 102% and 92.3%.
The corresponding values for `Cc1cccc(C(=O)Nc2ccc(N3CCOCC3)cc2)c1` are 91%, 96%, 96.2% and 84.8% (inactive).
Regarding `Cc1cccc(C(=O)Nc2cccc([N+](=O)[O-])c2)c1`, the growth (% of control) came out at 36.7% in experiment [1] (setting [3]) and 80.2% in experiment [1] (control condition). The results for the O2 uptake (% of control) in experiment [1] (stronger effect = lower value) and in experiment [2] were 98.8% and 34.3% (active), respectively.
With `O=C(Nc1cccc(F)c1)c1ccccc1`, the growth (% of control) in experiment [1] (setting [3]) came out at 83%; in experiment [1] (control condition), 92.8%. The values for the O2 uptake (% of control) in experiment [1] (stronger effect = lower value) and in experiment [2] were 102% and 43.6% (active), respectively.
As to `O=C(Nc1cccc(Br)c1)c1cccc(F)c1`, the results for the growth (% of control) in experiment [1] (setting [3]) and in experiment [1] (control condition) were 22.3% and 90.4%, respectively. Besides, the O2 uptake (% of control) in experiment [1] (stronger effect = lower value) was 77.9%; in experiment [2], 35.1% (active).
Turning to `O=C(NCc1ccc2c(c1)OCO2)c1ccccc1`, the growth (% of control) in experiment [1] (setting [3]) stood at 56.1%; in experiment [1] (control condition), 65.8%. Besides, the O2 uptake (% of control) in experiment [1] (stronger effect = lower value) is 99.1%; in experiment [2] it was 38.6% (active).
In the same order, the values of `COc1cc(NC(=O)c2cccc(C#N)c2)cc(OC)c1OC` are 89.6%, 90.9%, 104% and 91.5% (inactive).
Turning to `O=C(Nc1ccccc1)c1cccc(I)c1`, the growth (% of control) in experiment [1] (setting [3]) was 67.8%; in experiment [1] (control condition), 86.4%. Besides, the figures for the O2 uptake (% of control) in experiment [1] (stronger effect = lower value) and in experiment [2] were 87.7% and 21.9% (active), respectively.
